HT1080 IDH1KD tx – kills HT-1080 cells with IDH1 knockdown | AID 686971 | Potency, µM (top dose mostly 46.1 µM), hits mostly cytotoxic | HT-1080 IDH1 knockdown viability, ATP luminescence, 48 h | 360,000 tested, 2% active
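% activity derives from luminescence (CellTiter-Glo), normalised to DMSO and no-cell wells. HT-1080-IDH1KD cells, 750/well, had 48 h compound exposure at 37 °C.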
HT1080NT lethal – kills 2HG-producing HT-1080-NT fibrosarcoma cells. HT-1080-NT fibrosarcoma viability, CellTiter-Glo ATP luminescence, 48 h. Potency, µM (highest dose often 46.1 µM), hits mostly cytotoxic. 360,000 tested, 1.6% active. AID 686970;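 further: NT is the 2HG producing partner of a matched IDH1 knockdown line; nearly all actives have a fitted effect of over 55% in size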
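Compounds were tested in concentration-response format on HT-1080-NT cells for 48 hours at 37 degrees C. Cell viability came from CellTiter-Glo luminescence; curves were classified by r2, response magnitude and activity.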
TGFb SMAD3 inh – TGF-b pathway inhibition. AID 588855. Potency, µM (series often up to 46.1 µM), actives largely listed as inhibitors. 410,000 tested, 1.2% active. HepG2 CAGA-GFP TGF-b/SMAD3 reporter, GFP fluorescence, 18 h; TGF-beta stimulated, 500 pg/mL final; further: nearly all actives have a fitted effect of over 65% in size
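TGF-beta reporter screen: HEPG2 CAGA-GFP, 1% FBS, 500 pg/mL TGF-beta final, 18 h; per-cell GFP summed per well; curves fitted and categorized by class.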
HepG2 viability – counter-screen for TGF-b inhibitors: cytotoxicity in HepG2 cells; Potency, µM (doses to about 46.1 µM), most hits filed as cytotoxic; 410,000 tested, 0.76% active; HepG2 CAGA-GFP viability, ATP luminescence, 18 h
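CellTiter-Glo luminescence gave cytotoxicity after 18 hours at 37 degrees C. The cells were HepG2 CAGA-GFP in 1% FBS DMEM, stimulated with 500 pg/mL TGF-beta after compound addition. %Activity was normalised to no-cell wells (complete cell-killing) and DMSO (no toxicity), and curves were fitted and classified.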
S2 tox – viability counter-screen for ATXN expression inhibitors; S2 cells (HEK-293 line with an ATXN2-luciferase reporter) viability, CellTiter-Fluor protease fluorescence, 24 h; Potency, µM (highest dose often 56.7 µM), actives largely listed as cytotoxic; 400,000 tested, 0.49% active; further: nearly all actives have a fitted effect of over 40% in size
ATXN2 expr inh – ATXN2 expression inhibition; HEK-293 ATXN2-luciferase reporter, luminescence, 24 h; Potency, µM (titrated, usually from 57 µM), usual class: inhibitors; 360,000 tested, 0.72% active; AID 1745845; further: nearly all actives have a fitted effect of over 55% in size
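ATXN2-luciferase reporter cells (luciferase flanked by upstream and downstream ATXN2 gene portions) were treated 24 h at 37 °C with compounds at up to 57 uM. SteadyGlo luminescence gave expression; GF-AFC fluorescence gave viability.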
Numbers stand for hits. An excerpt weighted towards active compounds, which were near 3.8% of everything screened. The call rests on the fitted dose curve; in most records, active means well fitted curve in the direction sought with a large enough effect; inconclusive means small, poorly fitted or top-dose-only effect, or another doubt; inactive means no such curve, though single readings can be large; an effect the other way counts as inactive or inconclusive.

What do the screens show for `CCOc1ccccc1NC(=O)c1nc(SCc2ccccc2F)ncc1Cl`?
TGFb SMAD3 inh: inactive; HepG2 viability: inactive

Results for O=c1cc(-c2ccccc2)c2ccc3c(c2o1)CN(Cc1cccc(Cl)c1)CO3 ?
TGFb SMAD3 inh: inconclusive; HepG2 viability: inactive; ATXN2 expr inh: inactive

Results for Cc1ccc(NC(=O)c2c(C)oc3ccc(O)c(CN4CCCCCC4)c23)cc1 ?
TGFb SMAD3 inh: inconclusive; HepG2 viability: inactive

What do the screens show for `Cc1ccc(S(=O)(=O)C(CNS(=O)(=O)c2cc(F)ccc2F)c2cccs2)cc1` (stereo not drawn)?
TGFb SMAD3 inh: inactive; HepG2 viability: inactive

How did CCN(CC)c1ccc2nc3ccccc3[n+](CC)c2c1 do in these assays?
HT1080 IDH1KD tx: 23µM; HT1080NT lethal: 26µM; TGFb SMAD3 inh: inconclusive; HepG2 viability: inactive; S2 tox: 8.9µM; ATXN2 expr inh: inconclusive

What do the screens show for `C=CCn1c(SCc2ccc(Br)cc2F)nc2cc(C(=O)O)ccc2c1=O`?
HT1080 IDH1KD tx: inactive; HT1080NT lethal: inactive; TGFb SMAD3 inh: inactive; HepG2 viability: inactive; S2 tox: inactive; ATXN2 expr inh: inactive

What do the screens show for `COC1=C(Nc2ccccc2)C(=O)c2ccccc2C1=O`?
HT1080 IDH1KD tx: 13µM; HT1080NT lethal: inconclusive; TGFb SMAD3 inh: 15.8µM; HepG2 viability: inactive; S2 tox: inconclusive; ATXN2 expr inh: inactive

What do the screens show for `Cc1ccccc1C1(CC(=O)N2CCN(C)CC2)CC(=O)N(Cc2ccncc2)C1=O` (stereo not drawn)?
S2 tox: inactive

How did COCCN1CCN(C(=O)c2ccc3nc(Cc4ccc(OC)c(OC)c4)oc3c2)CC1 do in these assays?
HT1080 IDH1KD tx: inactive; HT1080NT lethal: 7.31µM; TGFb SMAD3 inh: inactive; HepG2 viability: inactive; S2 tox: inactive; ATXN2 expr inh: inactive

Results for COc1ccc(/C=N\NC(=O)c2ccc([N+](=O)[O-])cc2)cc1COc1c(F)c(F)cc(F)c1F ?
HT1080 IDH1KD tx: inactive; HT1080NT lethal: inactive; TGFb SMAD3 inh: 0.355µM; HepG2 viability: inactive; S2 tox: inactive; ATXN2 expr inh: inactive

How did CC(=O)N1CCc2cc(CNS(=O)(=O)c3ccc(Br)s3)ccc21 do in these assays?
TGFb SMAD3 inh: inactive; HepG2 viability: inactive

Results for NC(=O)COCCN1CCN(C(c2ccccc2)c2ccc(Cl)cc2)CC1 (stereo not drawn) ?
S2 tox: inactive; ATXN2 expr inh: inactive

How did O=C(Nc1nc(=O)c2ccccc2s1)c1ccc(F)cc1 do in these assays?
HT1080 IDH1KD tx: 1.4µM; HT1080NT lethal: 16µM; TGFb SMAD3 inh: inconclusive; HepG2 viability: inactive; S2 tox: inactive; ATXN2 expr inh: inactive

How did CC(C)CC(=O)/C(=C\c1ccc(Cl)cc1Cl)n1cncn1 do in these assays?
HT1080 IDH1KD tx: 2.9µM; HT1080NT lethal: 5.8µM; TGFb SMAD3 inh: 7.1µM; HepG2 viability: 7.9µM; S2 tox: inconclusive

What do the screens show for `COc1ccc(CN2CCCC(Cn3cc(C(=O)N4CCCC4)nn3)C2)c(O)c1` (stereo not drawn)?
S2 tox: inactive

How did COc1ccc(CCNC(=O)NCc2noc3ccccc23)c(OC)c1 do in these assays?
TGFb SMAD3 inh: inactive; HepG2 viability: inactive; S2 tox: inactive; ATXN2 expr inh: inactive

What do the screens show for `O=c1c2sc3ccccc3c2n(Cc2ccccc2F)c(=O)n1-c1ccccc1Cl`?
TGFb SMAD3 inh: inactive; HepG2 viability: inactive; S2 tox: inconclusive; ATXN2 expr inh: inactive

How did CCOc1cc(C(c2c(C)[nH]n(-c3ccccc3)c2=O)c2c(C)[nH]n(-c3ccccc3)c2=O)ccc1O do in these assays?
TGFb SMAD3 inh: 11.2µM; HepG2 viability: 8.91µM; ATXN2 expr inh: inconclusive

What do the screens show for `COc1ccc(O)c(-c2c(-c3ccc(Cl)cc3)n[nH]c2C)c1`?
HT1080 IDH1KD tx: inactive; HT1080NT lethal: inactive; TGFb SMAD3 inh: inconclusive; HepG2 viability: inactive; S2 tox: inactive; ATXN2 expr inh: inactive
